These results are taken from PubChem BioAssay (NCI).

The panel holds about 83,000 compounds, 20% with a hit somewhere; the sample as a whole holds those more often.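 Treatment: one concentration, 48 hours, 96-well format. Scoring: percent growth, with anything below 10 considered active.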 Unmarked numbers belong to inactive results. Activity calls are given as the source filed them.

In this experiment the test system is MDA-MB-468 breast. The experiment in a line: NCI-60 one-dose screen, 48 h (100 = growth as untreated, 0 = no growth, -100 = all killed). To be noted: 10 µM unless noted.
`Cc1c(Cn2cc(COc3ccc(Br)cc3)nn2)c(C)c(Cn2cc(COc3ccc(Br)cc3)nn2)c(C)c1Cn1cc(COc2ccc(Br)cc2)nn1`: the growth is 109%.

For the compound `S=c1[nH]ccn1-c1c(Cl)cccc1Cl`, the growth was 110%.

On to `N#Cc1c(-c2cccs2)cc(-c2cnccn2)nc1SCC(=O)N/N=C/c1ccc(Cl)cc1`, for which the growth was 108%.

Regarding `Cc1nc2cc(Nc3nc(Nc4ccc(F)cc4)nc(-c4cccs4)n3)ccc2n1Cc1ccccc1`, the growth was 33.2%.

Turning to `O=c1c2cc(C(F)(F)F)ccc2sc2c(NCCCNCCO)nc3ccccc3c12`, the growth is -74.3% (active).

As for `Cc1nc2c(c(=O)[nH]1)OCN(Cc1ccccc1)C2`, the growth was 108%.

Regarding `Cc1ccc2[nH]c(-c3ccc(S(C)(=O)=O)cc3)c(/C=N/N=C(N)N)c2c1`, the growth was 81.1%.

For the compound `Cc1nc2ccccc2c(/C=C/c2ccccc2)c1C(=O)/C=C/c1ccc(Cl)cc1`, the growth is 19.4%.

Regarding `CC(=O)NCC(=O)c1ccc([N+](=O)[O-])cc1`, the growth is 117%.

As to `CCCCCCCC/C=C\CCCCCCCCOc1ccc(CC(=O)NCC[N+](C)(C)C)cc1`, the growth was 60.1%.

`COc1ccc(/C=C(\C#N)C(=O)N2c3ccccc3Sc3ccc(SC)cc32)cc1F`: the growth is 72.3%.

As to `CS(=O)CC1=NC(=N)N=C1CS(C)=O` (stereo not given), the growth is 88.5%.

Regarding `CCN1C(=O)N(CC)C2C1NN=c1s/c(=C\c3ccco3)c(=O)n12` (stereo not given), the growth was 13.8%.

With `COc1ccc2c(c1)[nH]c(=O)c1c3cccnc3cn21`, the growth is 6.19% (active).

Take `Nc1nsc(C(=O)c2ccc(O)cc2)n1`: the growth was 105%.

Take `O=Nc1c(-c2cccc([N+](=O)[O-])c2)nc2ncccn12`: the growth is 17.4%.

Consider `COc1ccc(Cn2c(Br)c3c(c2Br)-c2nc(N)sc2CC3)cc1`, for which the growth is -5.61% (active).

Consider `C=C(C)[C@@H]1CC[C@]2(C(=O)N3CCN(C)CC3)CC[C@]3(C)[C@H](CC[C@@H]4[C@@]5(C)C/C(=C/c6ccncc6)C(=O)C(C)(C)[C@@H]5CC[C@]43C)[C@@H]12`, for which the growth is 55.6%.

Consider `C=CCNc1ccc2c3c(cccc13)C(=O)N(CC=C)C2=O`, for which the growth was 60.3%.

Consider `Cc1cccc2c3c(sc12)C(c1ccc(Cl)cc1)c1c(nc(CC(=O)Nc2ccccc2)[nH]c1=O)O3` (stereo not given), for which the growth was 9.75% (active).

Consider `O=C1Nc2ccc(F)cc2C12Nc1cc(Cl)ccc1S2` (stereo not given), for which the growth was 107%.

In the case of `CCN1C(=O)/C(=c2\sc3n(c2=O)NC2C(N=3)N(CC)C(=O)N2CC)c2ccccc21` (stereo not given), the growth is 27%.

Regarding `Cc1ccc(NC(=O)Cn2nncc2CN2C(=O)CSC2=O)cc1C`, the growth was 95.5%.

Turning to `CCOC(=O)C(CC(=O)O)=C(C(=O)OCC)C(=O)OCC`, the growth was 97.1%.

`COc1ccc2c(c1)N(CCO)C1=C(C(=O)OC1)C2c1ccc(OC)c(OC)c1` (stereo not given): the growth was 0.0938% (active).

Take `CNCCCNc1nc2ccccc2c2c(=O)c3cc(OC)ccc3sc12`: the growth was 24.8%.

Regarding `COc1ccc(C2C3=C(COC3=O)N(CCO)c3cc4c(cc32)CCC4)cc1OC` (stereo not given), the growth is -17.1% (active).

As to `COC(=O)/C=C1/SC(=Nc2ccc(F)cc2)N(CCc2c[nH]c3ccc(O)cc23)C1=O`, the growth was 36%.

Regarding `CC1=C(C#N)C(=O)NC(C)C1` (stereo not given), the growth was 108%.

Consider `CCn1cc(C(=O)O)c(=O)c2cnc(N3CCCC3)nc21`, for which the growth is 99.2%.

Regarding `CN(CCCCCCCCNc1ccnc2ccccc12)Cc1ccc(-c2ccc(-c3ccc(C#N)cc3)s2)cc1`, the growth is -50.4% (active).

Take `Cc1ccc(S(=O)(=O)N2CCc3ccc(O)c4c3C2Cc2cc(Cl)ccc2-4)cc1` (stereo not given): the growth was 53.9%.

Consider `CC(C)(C)CC(C)(C)Nc1c(-c2ccc(-c3ccccc3)cc2)nc2cnccn12`, for which the growth was 109%.

Regarding `Cc1nc2nc(SCC(=O)O)[nH]c2c(=O)[nH]1`, the growth is 106%.

As for `CCOC(C)=N`, the growth was 117%.

Take `CCC1C[N+]2=C(c3cc(OC)c(OC)cc3CC2)c2c1cc1n2CCc2cc(OC)c(OC)cc2-1` (stereo not given): the growth is 1.92% (active).

As for `COc1ccc(S(=O)(=O)N2CCN(C)CC2)cc1NC(=O)c1[nH]c(C)c2c1CCCCC2=O`, the growth is 39.8%.

Turning to `CCOC(=O)C/C(=C\c1ccccc1)C(C)=O`, the growth is 108%.

`O=C(Nc1ccc2ncnc(Nc3ccc(F)c(Cl)c3)c2c1)c1ccccc1`: the growth was -8.33% (active).

Regarding `O=S(=O)(O)c1cc(O)c2c(N=Nc3ccc(Nc4ccccc4)c4c(S(=O)(=O)O)cccc34)cc(S(=O)(=O)O)cc2c1`, the growth is 103%.
